# Laboratory results from paper PMC12820563, “FoxP3 forms a head-to-head dimer in vivo and stabilizes its multimerization on adjacent microsatellites”.
# In all, about 16,000 sequences were measured (“rpm ratio (pull-down/input)”: median about 0.94, highest 2% from about 1.7 on). Only a selection was taken, and the highest values are over-represented in it overall.
# Molecular target: T1, MBP-FoxP1dN (Mus musculus, UniProt P58462 326-579)
# T1 sequence: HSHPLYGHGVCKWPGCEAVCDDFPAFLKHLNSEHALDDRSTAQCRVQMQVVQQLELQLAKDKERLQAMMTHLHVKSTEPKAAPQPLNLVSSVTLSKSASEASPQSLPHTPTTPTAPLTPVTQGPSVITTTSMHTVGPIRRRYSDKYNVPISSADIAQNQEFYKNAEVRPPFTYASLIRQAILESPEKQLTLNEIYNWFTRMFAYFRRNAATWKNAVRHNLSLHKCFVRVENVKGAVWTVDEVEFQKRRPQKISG
# Experiment: PD-seq (MBP pull-down with sequencing); 20 mM Tris-HCl pH 7.5, 100 mM NaCl, 1.5 mM MgCl2, 0.4 uM protein, 0.1 uM dsDNA library, 30 min, room temperature, amylose pull-down; high values mean tight binding
# Conditions: protein: recombinant; tags: His6-MBP; chain copies: 2; dsDNA, one strand shown
# In short: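 Amylose resin was used to capture complexes formed during 30 min at room temperature in Tris pH 7.5 buffer with NaCl and MgCl2 between 0.4 µM His6-MBP-tagged mouse FoxP3 or FoxP1 fragment lacking the N-terminus, expressed in E. coli, and 0.1 µM Klenow-filled double-stranded degenerate DNA library. After three washes, the DNA was released with proteinase K, barcoded by PCR and sequenced on Illumina. Binding is pooled-replicate reads-per-million enrichment, pull-down over input.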
row,Sequence,binding signal
1,GATGATTGTTCTCCCAGCTGATGAATTTTGCTTATCGAGTAAACAAATTTTCCTAATCTTTCTGTTCAAGCGCCATCTAC,2.09 RPM ratio (pull-down/input)
2,GATGATTGTTCTCCCAGCTGATGAATTTCGCAAGTCGAGTAAACAAATTTTCCTAATCTTTCTGTTCAAGCGCCATCTAC,0.831 RPM ratio (pull-down/input)
3,GATGATTGTTCTCCCAGCTGATGAATTTATTTTATCGAGTAAACAAATTTTCCTAATCTTTCTGTTCAAGCGCCATCTAC,1.46 RPM ratio (pull-down/input)
4,GATGATTGTTCTCCCAGCTGATGAATTATCAATATCGAGTAAACAAATTTTCCTAATCTTTCTGTTCAAGCGCCATCTAC,1.96 RPM ratio (pull-down/input)
5,GATGATTGTTCTCCCAGCTGATGAATTGTACTCATCGAGTAAACAAATTTTCCTAATCTTTCTGTTCAAGCGCCATCTAC,1.04 RPM ratio (pull-down/input)
6,GATGATTGTTCTCCCAGCTGATGAATTCTCTTTATCGAGTAAACAAATTTTCCTAATCTTTCTGTTCAAGCGCCATCTAC,0.967 RPM ratio (pull-down/input)
7,GATGATTGTTCTCCCAGCTGATGAATTACATGGATCGAGTAAACAAATTTTCCTAATCTTTCTGTTCAAGCGCCATCTAC,1 RPM ratio (pull-down/input)
8,GATGATTGTTCTCCCAGCTGATGAATTATATCGATCGAGTAAACAAATTTTCCTAATCTTTCTGTTCAAGCGCCATCTAC,0.956 RPM ratio (pull-down/input)
9,GATGATTGTTCTCCCAGCTGATGAATTTCAAACATCGAGTAAACAAATTTTCCTAATCTTTCTGTTCAAGCGCCATCTAC,1.18 RPM ratio (pull-down/input)
10,GATGATTGTTCTCCCAGCTGATGAATTCGGTAGATCGAGTAAACAAATTTTCCTAATCTTTCTGTTCAAGCGCCATCTAC,0.874 RPM ratio (pull-down/input)
11,GATGATTGTTCTCCCAGCTGATGAATTGATGACATCGAGTAAACAAATTTTCCTAATCTTTCTGTTCAAGCGCCATCTAC,1.34 RPM ratio (pull-down/input)
12,GATGATTGTTCTCCCAGCTGATGAATTAAAAAAATCGAGTAAACAAATTTTCCTAATCTTTCTGTTCAAGCGCCATCTAC,1.04 RPM ratio (pull-down/input)
13,GATGATTGTTCTCCCAGCTGATGAATTTTTCTATTCGAGTAAACAAATTTTCCTAATCTTTCTGTTCAAGCGCCATCTAC,0.984 RPM ratio (pull-down/input)
14,GATGATTGTTCTCCCAGCTGATGAATTAAATCAATCGAGTAAACAAATTTTCCTAATCTTTCTGTTCAAGCGCCATCTAC,1.01 RPM ratio (pull-down/input)
15,GATGATTGTTCTCCCAGCTGATGAATTTGTTTATTCGAGTAAACAAATTTTCCTAATCTTTCTGTTCAAGCGCCATCTAC,2.89 RPM ratio (pull-down/input)
16,GATGATTGTTCTCCCAGCTGATGAATTTACAATATCGAGTAAACAAATTTTCCTAATCTTTCTGTTCAAGCGCCATCTAC,1.63 RPM ratio (pull-down/input)
17,GATGATTGTTCTCCCAGCTGATGAATTCCCACGATCGAGTAAACAAATTTTCCTAATCTTTCTGTTCAAGCGCCATCTAC,0.81 RPM ratio (pull-down/input)
18,GATGATTGTTCTCCCAGCTGATGAATTTGTTGACTCGAGTAAACAAATTTTCCTAATCTTTCTGTTCAAGCGCCATCTAC,2.35 RPM ratio (pull-down/input)
19,GATGATTGTTCTCCCAGCTGATGAATTCTGGAGATCGAGTAAACAAATTTTCCTAATCTTTCTGTTCAAGCGCCATCTAC,0.812 RPM ratio (pull-down/input)
20,GATGATTGTTCTCCCAGCTGATGAATTCGCCCGATCGAGTAAACAAATTTTCCTAATCTTTCTGTTCAAGCGCCATCTAC,0.901 RPM ratio (pull-down/input)
21,GATGATTGTTCTCCCAGCTGATGAATTTGCTGTTTCGAGTAAACAAATTTTCCTAATCTTTCTGTTCAAGCGCCATCTAC,1.33 RPM ratio (pull-down/input)
22,GATGATTGTTCTCCCAGCTGATGAATTGCTGAGATCGAGTAAACAAATTTTCCTAATCTTTCTGTTCAAGCGCCATCTAC,0.969 RPM ratio (pull-down/input)

row,Sequence,binding signal
1,GATGATTGTTCTCCCAGCTGATGAATTCTCATGTTCGAGTAAACAAATTTTCCTAATCTTTCTGTTCAAGCGCCATCTAC,0.861 RPM ratio (pull-down/input)
2,GATGATTGTTCTCCCAGCTGATGAATTACAGCAATCGAGTAAACAAATTTTCCTAATCTTTCTGTTCAAGCGCCATCTAC,1.28 RPM ratio (pull-down/input)
3,GATGATTGTTCTCCCAGCTGATGAATTTTTTAGCTCGAGTAAACAAATTTTCCTAATCTTTCTGTTCAAGCGCCATCTAC,0.853 RPM ratio (pull-down/input)
4,GATGATTGTTCTCCCAGCTGATGAATTGATATTGTCGAGTAAACAAATTTTCCTAATCTTTCTGTTCAAGCGCCATCTAC,2.35 RPM ratio (pull-down/input)
5,GATGATTGTTCTCCCAGCTGATGAATTTGCGGACTCGAGTAAACAAATTTTCCTAATCTTTCTGTTCAAGCGCCATCTAC,0.882 RPM ratio (pull-down/input)
6,GATGATTGTTCTCCCAGCTGATGAATTCATCGCCTCGAGTAAACAAATTTTCCTAATCTTTCTGTTCAAGCGCCATCTAC,0.873 RPM ratio (pull-down/input)
7,GATGATTGTTCTCCCAGCTGATGAATTGCACTCCTCGAGTAAACAAATTTTCCTAATCTTTCTGTTCAAGCGCCATCTAC,1.15 RPM ratio (pull-down/input)
8,GATGATTGTTCTCCCAGCTGATGAATTTTTTGACTCGAGTAAACAAATTTTCCTAATCTTTCTGTTCAAGCGCCATCTAC,0.935 RPM ratio (pull-down/input)
9,GATGATTGTTCTCCCAGCTGATGAATTATAATTCTCGAGTAAACAAATTTTCCTAATCTTTCTGTTCAAGCGCCATCTAC,0.978 RPM ratio (pull-down/input)
10,GATGATTGTTCTCCCAGCTGATGAATTGTTTCTTTCGAGTAAACAAATTTTCCTAATCTTTCTGTTCAAGCGCCATCTAC,1.58 RPM ratio (pull-down/input)
11,GATGATTGTTCTCCCAGCTGATGAATTATGATGATCGAGTAAACAAATTTTCCTAATCTTTCTGTTCAAGCGCCATCTAC,1.15 RPM ratio (pull-down/input)
12,GATGATTGTTCTCCCAGCTGATGAATTTGAGCTCTCGAGTAAACAAATTTTCCTAATCTTTCTGTTCAAGCGCCATCTAC,0.775 RPM ratio (pull-down/input)
13,GATGATTGTTCTCCCAGCTGATGAATTCCTCCTGTCGAGTAAACAAATTTTCCTAATCTTTCTGTTCAAGCGCCATCTAC,0.729 RPM ratio (pull-down/input)
14,GATGATTGTTCTCCCAGCTGATGAATTATTTTGTTCGAGTAAACAAATTTTCCTAATCTTTCTGTTCAAGCGCCATCTAC,1.32 RPM ratio (pull-down/input)
15,GATGATTGTTCTCCCAGCTGATGAATTACATTCCTCGAGTAAACAAATTTTCCTAATCTTTCTGTTCAAGCGCCATCTAC,1.2 RPM ratio (pull-down/input)
16,GATGATTGTTCTCCCAGCTGATGAATTAAGTGTATCGAGTAAACAAATTTTCCTAATCTTTCTGTTCAAGCGCCATCTAC,1.28 RPM ratio (pull-down/input)
17,GATGATTGTTCTCCCAGCTGATGAATTGTTTTGTTCGAGTAAACAAATTTTCCTAATCTTTCTGTTCAAGCGCCATCTAC,1.97 RPM ratio (pull-down/input)
18,GATGATTGTTCTCCCAGCTGATGAATTGAAATTATCGAGTAAACAAATTTTCCTAATCTTTCTGTTCAAGCGCCATCTAC,1.01 RPM ratio (pull-down/input)
19,GATGATTGTTCTCCCAGCTGATGAATTGCTTCCTTCGAGTAAACAAATTTTCCTAATCTTTCTGTTCAAGCGCCATCTAC,1.06 RPM ratio (pull-down/input)
20,GATGATTGTTCTCCCAGCTGATGAATTCTTTACGTCGAGTAAACAAATTTTCCTAATCTTTCTGTTCAAGCGCCATCTAC,0.992 RPM ratio (pull-down/input)
21,GATGATTGTTCTCCCAGCTGATGAATTCTTCACATCGAGTAAACAAATTTTCCTAATCTTTCTGTTCAAGCGCCATCTAC,1.08 RPM ratio (pull-down/input)
22,GATGATTGTTCTCCCAGCTGATGAATTGGTGCCATCGAGTAAACAAATTTTCCTAATCTTTCTGTTCAAGCGCCATCTAC,0.972 RPM ratio (pull-down/input)

row,Sequence,binding signal
1,GATGATTGTTCTCCCAGCTGATGAATTCACCATATCGAGTAAACAAATTTTCCTAATCTTTCTGTTCAAGCGCCATCTAC,0.984 RPM ratio (pull-down/input)
2,GATGATTGTTCTCCCAGCTGATGAATTATACAGTTCGAGTAAACAAATTTTCCTAATCTTTCTGTTCAAGCGCCATCTAC,1.18 RPM ratio (pull-down/input)
3,GATGATTGTTCTCCCAGCTGATGAATTTTCTTTGTCGAGTAAACAAATTTTCCTAATCTTTCTGTTCAAGCGCCATCTAC,1.11 RPM ratio (pull-down/input)
4,GATGATTGTTCTCCCAGCTGATGAATTCGAGTGGTCGAGTAAACAAATTTTCCTAATCTTTCTGTTCAAGCGCCATCTAC,0.752 RPM ratio (pull-down/input)
5,GATGATTGTTCTCCCAGCTGATGAATTATATGTATCGAGTAAACAAATTTTCCTAATCTTTCTGTTCAAGCGCCATCTAC,1.41 RPM ratio (pull-down/input)
6,GATGATTGTTCTCCCAGCTGATGAATTATTTGCGTCGAGTAAACAAATTTTCCTAATCTTTCTGTTCAAGCGCCATCTAC,1.66 RPM ratio (pull-down/input)
7,GATGATTGTTCTCCCAGCTGATGAATTTTTTTGCTCGAGTAAACAAATTTTCCTAATCTTTCTGTTCAAGCGCCATCTAC,0.948 RPM ratio (pull-down/input)
8,GATGATTGTTCTCCCAGCTGATGAATTTGTATACTCGAGTAAACAAATTTTCCTAATCTTTCTGTTCAAGCGCCATCTAC,2.13 RPM ratio (pull-down/input)
9,GATGATTGTTCTCCCAGCTGATGAATTGAGAGTCTCGAGTAAACAAATTTTCCTAATCTTTCTGTTCAAGCGCCATCTAC,0.741 RPM ratio (pull-down/input)
10,GATGATTGTTCTCCCAGCTGATGAATTTATTGTTTCGAGTAAACAAATTTTCCTAATCTTTCTGTTCAAGCGCCATCTAC,2.09 RPM ratio (pull-down/input)
11,GATGATTGTTCTCCCAGCTGATGAATTGTTGATGTCGAGTAAACAAATTTTCCTAATCTTTCTGTTCAAGCGCCATCTAC,2.27 RPM ratio (pull-down/input)
12,GATGATTGTTCTCCCAGCTGATGAATTTCTAGTTTCGAGTAAACAAATTTTCCTAATCTTTCTGTTCAAGCGCCATCTAC,0.858 RPM ratio (pull-down/input)
13,GATGATTGTTCTCCCAGCTGATGAATTACCTACCTCGAGTAAACAAATTTTCCTAATCTTTCTGTTCAAGCGCCATCTAC,0.913 RPM ratio (pull-down/input)
14,GATGATTGTTCTCCCAGCTGATGAATTACTTCGATCGAGTAAACAAATTTTCCTAATCTTTCTGTTCAAGCGCCATCTAC,1.01 RPM ratio (pull-down/input)
15,GATGATTGTTCTCCCAGCTGATGAATTGTGTATTTCGAGTAAACAAATTTTCCTAATCTTTCTGTTCAAGCGCCATCTAC,1.75 RPM ratio (pull-down/input)
16,GATGATTGTTCTCCCAGCTGATGAATTTTAGTAATCGAGTAAACAAATTTTCCTAATCTTTCTGTTCAAGCGCCATCTAC,1.75 RPM ratio (pull-down/input)
17,GATGATTGTTCTCCCAGCTGATGAATTGGTGTGTTCGAGTAAACAAATTTTCCTAATCTTTCTGTTCAAGCGCCATCTAC,1.34 RPM ratio (pull-down/input)
18,GATGATTGTTCTCCCAGCTGATGAATTTATTTACTCGAGTAAACAAATTTTCCTAATCTTTCTGTTCAAGCGCCATCTAC,2.5 RPM ratio (pull-down/input)
19,GATGATTGTTCTCCCAGCTGATGAATTTTGGCGATCGAGTAAACAAATTTTCCTAATCTTTCTGTTCAAGCGCCATCTAC,0.955 RPM ratio (pull-down/input)
20,GATGATTGTTCTCCCAGCTGATGAATTTCTTGATTCGAGTAAACAAATTTTCCTAATCTTTCTGTTCAAGCGCCATCTAC,1.01 RPM ratio (pull-down/input)
21,GATGATTGTTCTCCCAGCTGATGAATTTCTGTGGTCGAGTAAACAAATTTTCCTAATCTTTCTGTTCAAGCGCCATCTAC,0.924 RPM ratio (pull-down/input)
